Source: PubChem BioAssay
This is a sample that favours compounds with a hit; in the whole collection about 18% have one here.
VP16 counter: VP16 counterscreen qHTS for inhibitors of ROR gamma transcriptional activity | Drosophila S2 Gal4-VP16 UAS-luciferase, luminescence, 20 h | Potency, µM (top dose mostly 53.6 µM), for inactives: at the highest dose activity, negative = inhibition, actives largely listed as inhibitors | 3.5% of 310,000 active;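 further: Gal4-VP16 expression switched on by copper sulfate through the metallothionein promoter; potency means the concentration at half of the fitted maximal effect; nearly all actives have a fitted effect of over 50% in size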
IL-1B inflam inh: qHTS for Inhibitors of Inflammasome Signaling: IL-1-beta AlphaLISA Primary Screen. THP-1 LPS/ATP IL-1B secretion, AlphaLISA, 16 h; active compounds read low. activity change, % at 57.5 µM. 4.7% of 360,000 active; in the data active means activity change below about -50%; inconclusive means mostly about -30% to -49%
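THP-1 cells pretreated 1 hr with compounds (up to 57.5 uM final), then stimulated with LPS (250 ng/mL final) plus ATP (1.25 mM final); secreted IL-1B measured by AlphaLISA after 16 hr, decreased signal indicating inhibition.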
LDHA block: qHTS assay for inhibitors of human lactate dehydrogenase; L-lactate dehydrogenase A chain (Homo sapiens), P00338; purified LDHA, NADH/diaphorase-resazurin fluorescence; active compounds read low; activity change, % (values are at about 110 or 230 µM); 0.15% of 480,000 active; in the data active means activity change below about -30%; inconclusive means mostly about -25% to -30%;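 further: plate controls were DMSO wells for no effect and wells without enzyme for full effect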
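Remaining NADH was detected by diaphorase (0.133 mg/mL) converting 37 µM resazurin to fluorescent resorufin, read at 0 and 20 minutes. The preceding 5-minute room-temperature reaction used 2 nM LDHA, 0.2 mM sodium pyruvate and 0.06 mM NADH at pH 7.4.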
TDP1 cell CPT: qHTS for Inhibitors of human tyrosyl-DNA phosphodiesterase 1 (TDP1): qHTS in cells in presence of CPT; Potency, µM (series often up to 46.2 µM), for the others: at the top dose activity change, negative = growth inhibition, actives largely listed as inhibitors; AID 686979, 2013; 12% of 420,000 active; chicken DT40 Tdp1-/-;hTDP1 cells + 20 nM CPT, ATP luminescence, 48 h; further: potency means the concentration at half of the fitted maximal effect; nearly all actives have a fitted effect of over 55% in size
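Chicken DT40 Tdp1-/- cells stably complemented with human TDP1 were seeded at 400 cells/well in medium containing 20 nM camptothecin, exposed to pin-transferred compounds, and grown at 37 °C for at least 48 hr. Viability was read as ATP luminescence.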
DT40 TDP1 no CPT: qHTS for Inhibitors of human tyrosyl-DNA phosphodiesterase 1 (TDP1): qHTS in cells in absence of CPT; DT40 Tdp1-/- hTDP1 cells, no CPT, ATP luminescence, 48 h; Potency, µM (titrated, usually from 46.2 µM), for the others: at the top dose activity change, negative = growth inhibition, hits mostly inhibitors; 15% of 420,000 active; further: potency means the concentration at half of the fitted maximal effect; nearly all actives have a fitted effect of over 55% in size
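Growth kinetics read by CellTiter-Glo luminescence after ≥48 hr at 37 °C. Cells: DT40 Tdp1-/- stably carrying human TDP1, 400 per well, compound exposure in the absence of CPT (DMSO vehicle).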
RORgamma inh: qHTS for inhibitors of ROR gamma transcriptional activity; Nuclear receptor ROR-gamma (Mus musculus), P51450; Drosophila S2 Gal4-RORgamma UAS-luciferase reporter, 20 h; Potency, µM (doses to about 53.6 µM), inactives show at the highest dose activity change, negative = inhibition, hits mostly inhibitors; 5.4% of 310,000 active; further: potency means the concentration at half of the fitted maximal effect; nearly all actives have a fitted effect of over 60% in size
Target sequence (P51450 whole entry, looked up, the tested form may be a part): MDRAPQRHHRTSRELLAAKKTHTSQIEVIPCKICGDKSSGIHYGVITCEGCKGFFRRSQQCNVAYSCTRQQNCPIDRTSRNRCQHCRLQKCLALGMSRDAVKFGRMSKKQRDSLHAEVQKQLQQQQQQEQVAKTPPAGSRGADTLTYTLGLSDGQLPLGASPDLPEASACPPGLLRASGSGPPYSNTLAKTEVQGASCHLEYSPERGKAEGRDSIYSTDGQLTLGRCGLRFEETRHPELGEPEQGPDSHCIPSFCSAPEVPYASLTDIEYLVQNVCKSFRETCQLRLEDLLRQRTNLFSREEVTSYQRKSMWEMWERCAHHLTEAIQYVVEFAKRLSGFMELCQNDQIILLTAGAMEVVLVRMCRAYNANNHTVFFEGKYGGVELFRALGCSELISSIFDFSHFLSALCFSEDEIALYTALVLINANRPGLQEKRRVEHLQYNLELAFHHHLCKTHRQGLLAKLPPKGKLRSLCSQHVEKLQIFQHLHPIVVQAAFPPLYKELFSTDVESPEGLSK
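Luminescence from a UAS-regulated Photinus luciferase reporter in stably transfected Drosophila Schneider cells is measured; decreased signal marks ROR gamma inhibition. Fusion expression is induced by 700 uM copper sulfate for 20 hr.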
The depositor's hits bear a star; ? = inconclusive; / = not tested or not shown; [ ] = dose if it differs, or a comment. Unless noted, the call rests on the fitted dose curve; in most records, active means well fitted curve in the direction sought with a large enough effect; inconclusive means small, poorly fitted or top-dose-only effect, or another doubt; inactive means no such curve, though single readings can be large; an effect the other way counts as inactive or inconclusive. Unless noted, on the % scale 0 is the no-effect control and ±100 the full control effect.

SMILES	VP16 counter	IL-1B inflam inh	LDHA block	TDP1 cell CPT	DT40 TDP1 no CPT	RORgamma inh
Cc1ccc(-c2cc(C(=O)N/N=C/c3c(C)nn(C)c3C)c3ccccc3n2)cc1C	-6%	-51*	-5	12µM*	10µM*	?
CN(Cc1ccccc1)C(=O)CCCc1c[nH]c2ccccc12	/	/	3	/	/	/
C=C(CN(C)C)C(=O)c1cc(C)ccc1C	/	-101*	-3	0.58µM*	1µM*	/
CC(=O)NC1C(=O)N(CCOc2ccccc2)c2ccccc21 (stereo not given)	/	/	4	/	/	/
Fc1ccc(-c2nc(COc3ccc(Br)cc3)co2)cc1	/	/	2	/	/	/
c1cc(CNC2CC2)c2cc[nH]c2c1	/	/	9	/	/	/
c1ccc(C[C@H]2CN=C(Nc3ccccc3)N2CCCC2CCCCC2)cc1	/	-17	0	?	16µM*	/
Cc1cccc(NC(=O)c2nc3ccccc3nc2N2CCOCC2)c1	/	/	-14	/	/	/
Cc1ccc(C)c(CSc2nc3[nH]ncc3c(=O)[nH]2)c1	-13%	-7	0	2.6µM*	1µM*	-22%
CCOC(=O)NC(=O)COC(=O)CCCSc1nc2ccccc2s1	8.9µM*	25	-7	9%	13%	7.1µM*
CN1CCC2(CC1)Oc1ccccc1C1CC(c3ccc(Cl)c(Cl)c3)=NN12 (stereo not given)	/	/	-3	/	/	/
Cc1cc(I)ccc1NC1CCOC1=O (stereo not given)	/	/	-1	/	/	/
O=C(Nc1nc(-c2ccccn2)cs1)c1ccc([N+](=O)[O-])o1	?	41	2	4.1µM*	2.6µM*	?
CCC1CCCCN1CCCNC(=O)c1ccc2nc(N3CCC(C)CC3)sc2c1 (stereo not given)	18%	?	-2	?	?	-34%
CC(Sc1nc(C(C)(C)C)cc(-c2ccccc2)c1C#N)C(=O)Nc1ccccc1 (stereo not given)	-9%	23	-11	?	29µM*	-12%
N#Cc1ccc(/C=C(/CC(=O)O)c2nc3ccccc3o2)cc1	/	/	0	/	/	/
CCn1nc(C)c2c(-c3ccccc3)cc(=O)n(C(C)C(=O)NCCc3ccc(OC)c(OC)c3)c21 (stereo not given)	/	/	5	?	?	/
CC(=O)c1ccc(OCCCC(=O)Nc2cc(S(=O)(=O)N(C)C)ccc2C)cc1	-6%	10	2	-12%	-21%	26%
CCOC(=O)c1c(NC(=O)Cc2ccccc2)sc2c1CCN(CC)C2	2%	?	-5	?	?	-1%
Fc1ccccc1/C=N/n1c(COc2ccccc2)n[nH]c1=S	?	18	-3	9%	0%	6.3µM*
CCOC(=O)C(=CN=C(N)Nc1nc2ccccc2o1)C(=O)OCC	?	0	1	-6%	-18%	7.1µM*
O=c1ccc2cc(S(=O)(=O)N3CCCCC3)ccc2o1	/	/	3	/	/	/
COC(=O)[C@@H](NC(=O)NCc1ccccc1)C(C)C	/	/	-3	/	/	/
COc1cc(NC(=O)c2c(-c3ccccc3Cl)noc2C)c2ncccc2c1	/	11	4	16µM*	16µM*	/
Cc1ccccc1-c1noc(CN(C)C(C)c2cc3ccccc3o2)n1 (stereo not given)	/	/	24	/	/	/
SMILES	VP16 counter	IL-1B inflam inh	LDHA block	TDP1 cell CPT	DT40 TDP1 no CPT	RORgamma inh
Cc1ccc2oc(C(=O)Nc3nonc3-c3ccc(C(C)C)cc3)cc(=O)c2c1	/	/	1	/	/	/
CCOc1ccc(CN(C)C(=O)C2CCN(c3nc4ccccc4o3)CC2)cc1OC	/	/	-4	/	/	/
CCN(CC)CCn1c(C)nc2ccccc21	0%	44	-10	-1%	-4%	-27%
CCN(CC)S(=O)(=O)c1ccc(Cl)c2ccccc12	/	/	4	/	/	/
CCCNC(=O)C1CCN(C(=O)CCc2c(C)[nH]c(C(=O)OCC)c2C)CC1	/	/	-5	/	/	/
COc1cccc(NC(=O)CSc2nc3c(sc4ccccc43)c(=O)n2CCN(C)C)c1	-10%[10 µM]	-108*	-5	15µM*	?	-16%
C=CCNC(=S)NNC(=O)c1ccc(OCCCC)cc1	?	8	-4	-13%	-25%	8.9µM*
O=C(NC1CCCCC1)/C(=C/c1ccc(Cl)cc1)NC(=O)c1ccccc1	/	/	3	?	?	/
Cc1cccc(C(=O)Nc2ccc(CC(=O)N(C)C)cc2)c1	/	/	2	/	/	/
COC(=O)C(C)N1C(=O)S/C(=C/c2ccccc2)C1=O (stereo not given)	/	/	-3	/	/	/
Cc1ccc(-c2cnc(CCC(=O)Nc3c(C)cccc3C(C)C)o2)cc1	/	/	-2	/	/	/
c1ccc2c(c1)NC1(CCCC1)n1c-2nc2ccccc21	-3%	-79*	-12	?	?	-22%
COCCOC(=O)c1c(C)oc2ccc(OC(=O)c3c(OC)cccc3OC)cc12	1%	29	-2	?	16µM*	?
COc1cc(OCc2ccccc2)c(C(=O)/C=C/c2ccc3c(c2)OCO3)c(OC)c1OC	/	-91*	-4	?	?	/
COc1cccc(C(C(=O)NC2CCCC2)N2CCN(c3ncccc3C#N)CC2)c1OC (stereo not given)	/	-12	-2	?	16µM*	/
Cc1ccc(-c2nnc(Nc3cccc(O)c3)c3ccccc23)cc1S(=O)(=O)N1CCCCC1	/	/	0	18µM*	-102%	/
CCn1cc(C(=O)NCCc2ccc(C)cc2)c(=O)c2cc(S(=O)(=O)N3CCc4ccccc4C3)ccc21	/	/	5	?	?	/
Cc1cccc(NC(=O)C2(c3cccc(Br)c3)CC2)n1	/	/	0	/	/	/
CC(CCc1ccccc1)NC(=O)c1ccc2c(c1)N(Cc1ccccc1)C(=O)CS2=O (stereo not given)	/	/	-3	/	/	/
N#C/C(=C\c1ccc(N2CCOCC2)o1)c1ccccc1	20µM*	-84*	9	10µM*	?	?
